High-throughput results: PubChem, National Center for Advancing Translational Sciences (NCATS)
IDH1 R132H inh = inhibitors of human mutant IDH1 R132H. Potency, µM (top dose mostly 76.6 µM), inactives show at the highest dose activity change, negative = inhibition, usual class: inhibitors. actives 0.093% (n = 390,000). O75874. IDH1-R132H enzyme, NADPH consumption, diaphorase/resazurin fluorescence; further: potency means the concentration at half of the fitted maximal effect; on the % scale 0 is the no-effect control and ±100 the full control effect; nearly all actives have a fitted effect of over 65% in size
Target sequence (O75874 whole entry R132H, stated change not applied): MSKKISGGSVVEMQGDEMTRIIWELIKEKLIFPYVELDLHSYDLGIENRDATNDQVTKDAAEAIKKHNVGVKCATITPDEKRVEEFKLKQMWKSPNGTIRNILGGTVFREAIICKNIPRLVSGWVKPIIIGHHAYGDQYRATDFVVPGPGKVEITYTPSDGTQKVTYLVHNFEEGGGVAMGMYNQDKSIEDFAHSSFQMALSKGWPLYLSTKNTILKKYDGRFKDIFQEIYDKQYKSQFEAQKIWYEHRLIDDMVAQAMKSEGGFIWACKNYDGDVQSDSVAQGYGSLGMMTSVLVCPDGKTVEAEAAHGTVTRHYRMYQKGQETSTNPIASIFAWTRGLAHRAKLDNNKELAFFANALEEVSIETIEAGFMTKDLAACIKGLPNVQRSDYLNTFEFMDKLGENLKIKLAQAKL
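IDH1-R132H (0.5 ug/mL dispensed) in pH 7.5 Tris buffer was preincubated 30 min with compound, then given a substrate mix of 0.016 mM NADPH and 2 mM alpha-KG for 80 min at room temperature; remaining NADPH was read by diaphorase/resazurin fluorescence.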
LDHA block = blocks human lactate dehydrogenase A; P00338; purified LDHA, NADH/diaphorase-resazurin fluorescence; stronger effect = lower value; activity change, % (values are at about 110 or 230 µM); actives 0.15% (n = 480,000); AID 1347041; in the data active means activity change below about -30%; inconclusive means mostly about -25% to -30%;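 further: plate controls were DMSO wells for no effect and wells without enzyme for full effect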
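LDH5 2 nM; NADH 0.06 mM, pyruvate 0.2 mM; 200 mM Tris pH 7.4, EDTA, Tween-20; 5 min RT. Detection: diaphorase 0.133 mg/mL + resazurin 37 µM, fluorescence ex540/em590 at 0 and 20 min; normalized to enzyme-free and DMSO wells.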
RGS4 inhibitor = inhibitors of human regulator of G protein signaling 4; P49798; AID 504845; Transcreener GDP fluorescence polarization, RGS4-accelerated GTP hydrolysis; Potency, µM (series often up to 114 µM), for the others: at the highest dose activity change, negative = inhibition, usual class: inhibitors; actives 0.039% (n = 390,000); further: potency means the concentration at half of the fitted maximal effect; on the % scale 0 is the no-effect control and ±100 the full control effect; nearly all actives have a fitted effect of over 75% in size
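MLSMR compounds (23 nl, pin-transferred) preincubated 10 min at room temperature with a 500nM (2x) first reagent, then RGS4 at 900nM (2x) plus Transcreener GDP mix added; fluorescence polarization (620/688 nm) read before and after 90 min at 30 °C.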
ASM inhibitor = blocks human secretory acid sphingomyelinase. actives 0.006% (n = 340,000). placental ASM, HMU-PC fluorogenic substrate, 60 min. P17405. Potency, µM (top dose mostly 57.5 µM), without a hit: at the top dose activity change, negative = inhibition, hits mostly inhibitors; further: potency means the concentration at half of the fitted maximal effect
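Fluorogenic HMU-PC substrate (9 uM final) is turned over by placental ASM in 60 min at 37 C after a 10 min compound preincubation. Reaction ended by alkaline stop (pH 10), with fluorescence read at 386/447 nm.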
Mito fusion yeast = blocks mitochondrial division or promotes mitochondrial fusion | S. cerevisiae fusion-defective mutant growth rescue, CellTiterGlo 48 h | Potency, µM (highest dose often 46.1 µM), for the others: at the top dose growth rescue (activation), actives largely listed as activators | actives 0.23% (n = 320,000); further: potency means the concentration at half of the fitted maximal effect; % of control where 0% means no effect; nearly all actives have a fitted effect of over 45% in size
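Compounds are tested for their ability to restore growth of mitochondrial fusion-defective yeast strains at non-permissive 37C in YPEG medium over 48 hours. Viability is quantified by luciferase luminescence.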
ClpP mod = qHTS Assay for Activators of ClpP; actives 1.9% (n = 340,000); AID 651965, 2013; purified B. subtilis ClpP, FRET peptide cleavage, 20 min; Potency, µM (titrated, usually from 57.5 µM), for inactives: top-dose activity change, negative = active; active means well fitted falling curve with a large enough effect; inconclusive means small, poorly fitted or top-dose-only effect; inactive means no such curve, though single readings can be large or run the other way; further: potency means the concentration at half of the fitted maximal effect; the source files actives as falling curves though it sought activators and does not explain the sign; nearly all actives have a fitted effect of over 65% in size
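Buffer: 100 mM Tris/HCl pH8, 100 mM KCl, 0.05% low protease BSA, 2.5% glycerol, 0.01% Tween-20. ClpP 10 microg/mL final; 20 min RT; delta FRET normalized to ADEP and DMSO controls.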
The depositor's hits bear a star; i = inactive; ? = inconclusive; / = no result shown; ! = a repeat was not active; [ ] = another dose, or the depositor's remark. The entries come from a sample that favours hits as a whole. Unless noted, the call rests on the fitted dose curve; in most records, active means well fitted curve in the direction sought with a large enough effect; inconclusive means small, poorly fitted or top-dose-only effect, or another doubt; inactive means no such curve, though single readings can be large; an effect the other way counts as inactive or inconclusive.

SMILES	IDH1 R132H inh	LDHA block	RGS4 inhibitor	ASM inhibitor	Mito fusion yeast	ClpP mod
CCCCN(C)C(=O)CCC(=O)Nc1ccc2nc(N3CCN(C)CC3)cc(C)c2c1	-2%	-8	-8%	i	-2%	/
Cc1ccccc1N1C(=O)c2cccc3cccc(c23)C1=O	2%	-2	-4%	0%	3%	-18%
Cc1ccc(N(Cc2cc3cc(C)ccc3[nH]c2=O)S(=O)(=O)c2ccccc2)cc1	2%	-1	14%	-10%	-7%	28µM*
COc1ccccc1-c1nnc(NC(C)=O)s1	7%	-9	30%	3%	1%	28µM*
Cc1ccc(NC(=O)CNCCCN2CCOCC2)cc1S(=O)(=O)N1CCCCC1	-9%	-33*	5%	0%	-1%	-3%
CCOC(=O)Nc1oc2ccccc2c(=O)c1C	-4%	-5	-24%	7%	-8%	5µM*
CCCCN(CC)c1nc(-c2ccncc2)nc2ccccc12	-6%	-6	-15%	-1%	18µM*	0%
Cn1c(SCC(=O)N2CCN(c3ccccc3)CC2)nnc1-c1cc2ccccc2o1	2%	-9	20%	4%	6%	-8%
Cc1noc(C)c1C(=O)OCC(=O)N(C)C1CCS(=O)(=O)C1 (stereo not given)	-1%	-11	10%	-2%	6%	/
COc1ccccc1NC(=O)NCc1cccn1Cc1ccccc1	5%	-7	-6%	/	/	-3%
CCc1cc2c(=O)c(-c3cnn(-c4ccccc4)c3)c(C)oc2c(CN2CCCCC2)c1O	2%	-3	-7%	60%	7%	28µM*
CCOC(=O)c1c(-c2ccc(-c3ccccc3)cc2)csc1NC(=O)CCN1CCOCC1	5%	1	-11%	?	10µM*	?
COc1ccc2oc(C(=O)OC(C)C(=O)NCc3ccccc3)c(C)c2c1 (stereo not given)	-4%	-11	16%	-3%	19%	/
COc1cc(/C=C(\C#N)C(=O)NCc2ccccc2)ccc1OCc1ccc(C(=O)O)cc1	5%	-13	-10%[11.4 µM]	8%	0%	-5%
N#Cc1ccccc1NC(=O)Nc1cccc(Cl)c1	2%	-1	-4%[11.4 µM]	83%	2%	28µM*
CNc1oc(-c2cccc3ccccc23)nc1C#N	6%	3	1%	i	1%	16µM*
CCOC(=O)c1cn(CC)c2cc(N3CCOCC3)c(F)cc2c1=O	0%	3	-50%	0%	0%	32µM*
O=C(COC(=O)c1cc(F)c(F)cc1Cl)NC1CC1	-18%	-7	10%	4%	7%	1%
O=C(Nc1ccc2c(c1)C(=O)N(C1CCCCC1)C2=O)C1CCCO1 (stereo not given)	-2%	0	12%	-1%	11%	32µM*
Cc1ccccc1N=Cc1cccc(O)c1O	4%	32	-112%	0%	-6%	1%
Fc1ccc(-c2nnc3sc(Cn4cccn4)nn23)cc1Br	/	4	/	/	/	/
Cc1nc2ccc([N+](=O)[O-])cc2nc1C	1%	-1	3%	0%	8%	0%
COc1ccc(C2CC(c3ccc4ccccc4c3)=NN2C(=O)CSc2ncccn2)cc1 (stereo not given)	4%	-3	4%	/	12%	22µM*
CC1CCCCN1C(C)CNC(=S)Nc1ccc(Cl)cc1Cl (stereo not given)	/	0	/	/	/	/
CC[C@H](NC(=O)c1c(C)c(-c2ccccc2)nc2ccccc12)c1ccccc1	4%	-5	-6%[56.9 µM]	3%	21µM*!	1%
O=C(NCc1cccn1Cc1ccc(F)cc1)Nc1ccc(F)cc1F	/	-2	/	/	/	/
CCc1ccc(N(C)S(=O)(=O)c2ccc3[nH]cc(C(=O)NCC4CCCO4)c(=O)c3c2)cc1 (stereo not given)	1%	4	14%	/	/	-19%
